Bioassay records: PubChem BioAssay, The Scripps Research Institute Molecular Screening Center
SRC3 inh = inhibitors of human steroid receptor coactivator 3 (SRC3); Q9Y6Q9; HEK293 GAL4-SRC3 luciferase reporter, luminescence; inhibition, % at 3.6 µM; hit rate 0.17% among 360,000;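 active = inhibition above a per-campaign cutoff, the mean of all compounds plus 3 SD, cut at about 60% in these data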;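 also: 0% = DMSO-treated cells and 100% = gossypol-treated cells at 36 µM; higher means less SRC3-driven luciferase light from the GAL4 reporter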
NR5A2 inv ag = suppresses constitutive activity of human LRH-1 | HEK293T StAR-luciferase reporter, LRH-1 transfected, 24 h | O00482 | inhibition, % at 3.6 µM | hit rate 0.13% among 360,000;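 active = inhibition above the mean inhibition of all tested compounds plus 3 SD, cut at about 73% in these data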;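 also: 0% = DMSO wells and 100% = reporter-only cells lacking LRH-1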
NCOA2 inhibitor = inhibits human steroid receptor coactivator 2 | AID 651957 | HEK293 GAL4-SRC2 luciferase reporter, luminescence | inhibition, % at 9 µM | hit rate 0.17% among 370,000;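 active = inhibition above the mean inhibition of all tested compounds plus 3 SD, set per campaign, cut at about 52% in these data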;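 also: 0% = DMSO treated cells and 100% = cells given Gossypol at 36 µM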
NCOA1 inh = inhibitors of human steroid receptor coactivator 1 (SRC1). HEK293 GAL4-SRC1 luciferase reporter, luminescence. hit rate 0.12% among 360,000. inhibition, % at 3.6 µM. Q15788;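 active = inhibition above the campaign mean plus 3 SD, with each screening campaign given its own cutoff, cut at about 60% in these data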;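 also: 0% = DMSO treated cells and 100% = gossypol at 36 µM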
NR2F2 inh = NR2F2 (human) inhibition, primary screen; P24468; HEK293T NGFI-A luciferase reporter, luminescence; inhibition, % at 8.6 µM; hit rate 0.7% among 370,000; AID 686940;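 active = inhibition above a per-plate cutoff, mean inhibition of test wells between control levels plus 3 SD, cut at about 38% in these data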;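 also: cells cotransfected with COUP-TFII expression vector driving the NGFI-A reporter; 0% = median of COUP-TF2 test wells and 100% = reporter-only cells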
GalR3 antagonist = human GalR3 antagonism; O60755; HEK293 GalR3-CNG cAMP membrane potential fluorescence; galR3 body fused to GalR1 C-terminus; inhibition, % at 3 µM; hit rate 0.44% among 360,000; AID 651719;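 active = inhibition above the screen-wide average plus 3 SD, cut at about 13% in these data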;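 also: forskolin and galanin both at EC90 stimulate the cells; cAMP rise reported by CNG channel membrane potential dye signal; 0% = forskolin plus galanin with DMSO and 100% = forskolin alone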
GalR3 conf = confirmation of human galanin receptor 3 antagonists. hit rate 59% among 1,600. HEK293 GalR3 CNG cAMP biosensor, membrane potential fluorescence; galR3 fused to GalR1 carboxy tail; challenged with forskolin and galanin at EC90. shares compounds with GalR3 antagonist. inhibition, % at 3 µM;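 active = inhibition above the primary screen's cutoff, the mean inhibition of all screened compounds plus 3 SD, cut at about 13% in these data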;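 also: 0% = forskolin plus galanin and 100% = forskolin alone with DMSO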
CNG parental = counter-screen for GalR3 antagonists: nonspecific agonists in parental HEK-CNG cells; shares compounds with GalR3 antagonist; activation, % at 3 µM; hit rate 10% among 1,600; HEK293-CNG parental cells, cAMP membrane potential fluorescence; normalised: DMSO wells 0%, forskolin wells 100%; AID 652268; in the data active = activation above about 1.3%
* hit, by the source's call; · = no result given. Rows were chosen to be rich in hits. Some 1.1% of all compounds tested hit in one or more screens of this group.

SMILES | SRC3 inh | NR5A2 inv ag | NCOA2 inhibitor | NCOA1 inh | NR2F2 inh | GalR3 antagonist | GalR3 conf | CNG parental
COc1cc2c(cc1OC)-c1cc(NC3CCCCC3)nc(=O)n1CC2 | -30 | -2 | -34 | -26 | -39 | 44* | 33* | 0
CC(C)c1csc(CN2CCC(CO)(Cc3cccc(F)c3)CC2)n1 | 17 | 15 | 12 | -5 | 16 | 13* | -2 | 0
C#CCN1CC(N(C)CCOC(=O)c2cc(C)cc(C)c2)CS1(=O)=O (configuration not stated) | · | · | 3 | · | -6 | · | · | ·
COc1cc2c(cc1OC)/C(=C/C(=O)c1ccc(OC)c([N+](=O)[O-])c1)NCC2 | -25 | 7 | -10 | -11 | -41 | 19* | 25* | 0
COc1cccc(C(=O)/C=C/c2ccc(OCC#N)c(OC)c2)c1 | 47 | 14 | 21 | -8 | 18 | 20* | 1 | 0
COc1cc(C(=O)O/N=C(\N)c2ccccn2)cc(OC)c1OC | -4 | -13 | -6 | -8 | -7 | -6 | · | ·
COc1cc(C(=O)Nc2cccc(S(=O)(=O)N3CCCC3)c2)cc(OC)c1C | 13 | -10 | -9 | -4 | -10 | 14* | 12 | 1
C[C@H]1CN=C2N(CCNC(=O)CCC3CCCCC3)[C@H](Cc3ccc(O)cc3)CN21 | 4 | 10 | -6 | -4 | 6 | 17* | 2 | 0
CCN(CC)S(=O)(=O)c1cccc(NC(=O)COC(=O)c2n[nH]c(=O)c3ccccc23)c1 | 2 | 2 | 4 | -2 | -4 | 15* | 51* | -1
CCC(=O)Nc1ccc(N2CCN(C(=O)c3ccccc3C)CC2)cc1 | 7 | -1 | 4 | -33 | 5 | -6 | · | ·
CCOC(=O)C1=C(C)NC2=C(C(=O)c3ccccc32)C1c1ccc(O)cc1 (configuration not stated) | 11 | 8 | -9 | -4 | -9 | 20* | 8 | 0
Cc1ccc(/C=N\NC(=O)COc2ccc(C)cc2[N+](=O)[O-])cc1 | 1 | -2 | 15 | -23 | 0 | 13* | 1 | 0
COc1ccc(CCNC(=O)c2cccnc2SC)cc1 | 8 | -16 | 14 | 2 | -1 | 13* | 27* | 0
COc1ccc(OC)c(C2C3=C(COC3=O)Nc3cc4c(cc32)OCO4)c1 (configuration not stated) | 11 | 44 | -17 | -25 | -83 | 28* | 23* | 1.4*
CCN1C(=O)/C(=C2/Sc3ccccc3N2CC)S/C1=N\c1ncn[nH]1 | -18 | 20 | -9 | -9 | -13 | 18* | 11 | 0
COc1ccc(-c2nc(C#N)c(NCc3ccc(C)cc3)o2)cc1OC | -20 | -15 | -17 | -34 | -14 | 23* | 20* | 0
COc1ccc(/C=C/S(=O)(=O)NC2CCCC2)c(CNC(=O)OC(C)(C)C)c1 | · | · | -4 | · | 3 | · | · | ·
CC(=O)Nc1cccc(-c2csc(N)n2)c1 | 6 | -5 | -6 | -22 | -23 | -8 | · | ·
CC(=O)CC[C@H]1CC[C@]2(CCCN(S(=O)(=O)C3CCCCC3)C2)O1 | · | · | -27 | · | 7 | · | · | ·
CCN(Cc1ccccc1)S(=O)(=O)c1ccc(S(=O)(=O)N(Cc2ccccn2)Cc2ccco2)cc1 | -4 | 3 | -1 | -6 | -4 | -5 | · | ·
N/C(=N\OC(=O)c1cccc(Cl)c1)c1cccnc1 | -56 | -47 | -49 | -53 | -29 | · | 8 | 1
O=C(CSc1nnc(-c2ccc(Cl)cc2)n1Cc1ccco1)Nc1ccc(S(=O)(=O)Nc2nccs2)cc1 | · | · | 14 | · | -8 | · | · | ·
COc1ccccc1OCCn1c(C)c(C=O)c2ccccc21 | 0 | 23 | 15 | 25 | 37 | 0 | · | ·
O=C(Nc1ccn(Cc2c(F)c(F)cc(F)c2F)n1)c1ccc(COc2ccccc2Cl)cc1 | 22 | -1 | · | 15 | · | · | · | ·
COc1ccc(-c2cc(C(F)(F)F)nc(S(=O)(=O)CCCC(=O)Nc3cc(C)on3)n2)cc1OC | -19 | -3 | -20 | -27 | -28 | 18* | 19* | 1
SMILES | SRC3 inh | NR5A2 inv ag | NCOA2 inhibitor | NCOA1 inh | NR2F2 inh | GalR3 antagonist | GalR3 conf | CNG parental
COc1ccc(C(C)=O)cc1CSc1nnc(C)s1 | -1 | 13 | -21 | -12 | -9 | -7 | · | ·
O=C([C@@H]1C[C@H]1c1ccccc1)N1CC[C@H]2[C@H](CCCN2Cc2ccccc2)C1 | · | · | -1 | · | 12 | · | · | ·
COC(=O)C[C@@H]1CC[C@H]2[C@@H](COc3ccc(NS(=O)(=O)c4ccccc4F)cc3C(=O)N2C)O1 | · | · | 9 | · | -5 | · | · | ·
C[N+]1=C2N[C@@H](c3ccccc3)CC(=O)N2/C(=C\c2ccccc2)[C@@H]1Cc1ccccc1 | · | · | · | · | -14 | · | · | ·
Cc1cc(C)n2nc(C(=O)NCc3ccccc3)nc2n1 | -23 | 12 | -11 | -18 | 23 | · | 5 | 0
COc1ccc(C[C@H]2CN3C(=NC[C@@H]3C)N2CCNC(=O)CCC2CCCCC2)cc1 | -6 | -4 | -46 | -31 | -1 | 2 | · | ·
N#Cc1ccc(CN2CCN(C(=O)CNC(=O)Cc3cccc4ccccc34)CC2)cc1 | -8 | 21 | 22 | 15 | 15 | 22* | 10 | 0
O=C(OC12CCCN(C1)/C(=C/c1ccncc1)C2)c1cccc(F)c1 (configuration not stated) | · | · | 10 | · | 25 | · | · | ·
CCc1nc(C)cn1S(=O)(=O)c1cc(C)c(OC)cc1C | -2 | -31 | -11 | -17 | -9 | 0 | · | ·
O=C1c2ccccc2-c2ccc(P(=O)(O)O)cc21 | · | · | · | · | 4 | · | · | ·
CCCNC(=O)CSCc1nc(-c2ccc(SC)cc2)oc1C | 9 | -38 | 4 | -26 | -5 | -5 | · | ·
COc1ccc(CCC(=O)OCC(=O)Nc2sccc2C(N)=O)cc1OC | -4 | 11 | 6 | -28 | 9 | 99* | 92* | 0
Cc1ccc2nc(SCC(=O)NCc3ccc(F)cc3)nc(=O)n2c1 | 11 | 0 | 2 | 6 | -13 | 18* | 3 | 0
CN[C@H]1C[C@H]2c3[nH]c4cccc(-c5cccc(F)c5)c4c3CCN2C(=O)[C@H]1[C@H](C)O | · | · | 22 | · | -6 | · | · | ·
CCN(c1ccccc1)S(=O)(=O)c1ccc(C(=O)Oc2ccc(C(C)=O)cc2)cc1 | 13 | 9 | 7 | 0 | 4 | 14* | -2 | 0
